Assay results from PubChem BioAssay (NCATS).
Records with an inconclusive call do not appear. Where a call stands in place of a potency, no number is given. Active and inactive are the calls of the source. The call rests on the fitted dose curve; in most records, active means well fitted inhibition curve with a large enough effect; inconclusive means small, poorly fitted or top-dose-only effect; inactive means flat fitted curve, though single readings scatter.

test system: C2A; assay: qHTS profiling for inhibitors of Plasmodium falciparum proliferation (AID 504749); further: nearly all actives have a fitted effect of over 60% in size; conditions: P. falciparum in erythrocytes, SYBR Green DNA, 72 h; series mostly up to 28.7 µM
Summary of the method: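 In a 72 h erythrocytic culture (37 C, humidified, 5% CO2) at 2.5% hematocrit and 0.3% starting parasitemia, compounds were tested; SYBR Green I in detergent lysis buffer stained parasite DNA overnight.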

SMILES	Potency
O=C1OC(OC(=O)c2cccnc2Nc2cccc(C(F)(F)F)c2)c2ccccc21 (stereo not drawn)	inactive
O=c1cc[nH]c(=S)[nH]1	inactive
Nc1ncnc2c1ncn2[C@@H]1O[C@H](CO)[C@@H](O)[C@H]1O	inactive
O=c1cc[nH]c(=O)[nH]1	inactive
CC(=O)Nc1ccc(/C=N/NC(N)=S)cc1	inactive
CCn1cc(C(=O)O)c(=O)c2cnc(N3CCNCC3)nc21	inactive
CC1(C)OC(=O)NC1=O	inactive
CC1=C(/C=C/C(C)=C/C=C/C(C)=C/C(=O)O)C(C)(C)CCC1	inactive
COc1cc(C)c(Cc2cnc(N)nc2N)cc1OC	inactive
Oc1cccc(O)c1	inactive
CC(=O)CCC(=O)O	inactive
O=C(O)c1ccccc1-c1ccc(C(F)(F)F)cc1	inactive
O=C(O)CN1C(=O)c2cccc3cccc(c23)C1=O	inactive
Cc1ncc(COP(=O)(O)O)c(C=O)c1O	inactive
Cc1cc(O)cc2c1O[C@](C)(CCC[C@H](C)CCC[C@H](C)CCCC(C)C)CC2	inactive
Cc1cc(C(C#N)c2ccc(Cl)cc2)c(Cl)cc1NC(=O)c1cc(I)cc(I)c1O (stereo not drawn)	inactive
CC(C)(C)C(=O)NCCCC(=O)O	inactive
Cc1ccc(C(C)C)cc2c(C)ccc1-2	inactive
Nc1ccc(S(=O)(=O)Nc2nccs2)cc1	inactive
NC(=O)NNc1ccccc1	inactive
C[C@H]1O[C@@H](n2cc(F)c(=O)[nH]c2=O)[C@H](O)[C@@H]1O	inactive
COc1ccccc1O	inactive
Cc1cccc(Nc2cc(Cl)nc(SCC(=O)O)n2)c1C	inactive
